Assay [1] deals with T1, Inhibitor of nuclear factor kappa-B kinase subunit epsilon (Homo sapiens) (UniProt Q14164).
T1 sequence (whole entry): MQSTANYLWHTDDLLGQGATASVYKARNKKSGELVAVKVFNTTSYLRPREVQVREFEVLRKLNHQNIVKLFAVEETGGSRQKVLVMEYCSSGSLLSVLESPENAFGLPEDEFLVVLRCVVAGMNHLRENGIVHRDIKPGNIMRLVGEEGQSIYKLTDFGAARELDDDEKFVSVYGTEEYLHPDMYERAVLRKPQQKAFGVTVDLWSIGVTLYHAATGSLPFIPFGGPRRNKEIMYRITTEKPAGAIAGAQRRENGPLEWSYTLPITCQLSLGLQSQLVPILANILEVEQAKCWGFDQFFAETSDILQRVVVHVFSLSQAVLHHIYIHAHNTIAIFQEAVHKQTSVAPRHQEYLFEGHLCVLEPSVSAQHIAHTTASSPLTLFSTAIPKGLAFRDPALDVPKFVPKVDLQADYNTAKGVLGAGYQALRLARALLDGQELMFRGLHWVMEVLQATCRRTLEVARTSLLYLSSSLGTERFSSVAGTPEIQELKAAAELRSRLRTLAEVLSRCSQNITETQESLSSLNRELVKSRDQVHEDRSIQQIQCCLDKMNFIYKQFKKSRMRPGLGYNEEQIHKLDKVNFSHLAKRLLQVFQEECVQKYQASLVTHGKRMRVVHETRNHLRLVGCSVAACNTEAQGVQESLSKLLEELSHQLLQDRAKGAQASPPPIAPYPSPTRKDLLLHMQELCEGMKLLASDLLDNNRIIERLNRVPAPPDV
Particulars: at 1 µM.

In assay [2] the target is T2, Serine/threonine-protein kinase Nek1 (Homo sapiens) (UniProt Q96PY6).
T2 sequence (whole entry): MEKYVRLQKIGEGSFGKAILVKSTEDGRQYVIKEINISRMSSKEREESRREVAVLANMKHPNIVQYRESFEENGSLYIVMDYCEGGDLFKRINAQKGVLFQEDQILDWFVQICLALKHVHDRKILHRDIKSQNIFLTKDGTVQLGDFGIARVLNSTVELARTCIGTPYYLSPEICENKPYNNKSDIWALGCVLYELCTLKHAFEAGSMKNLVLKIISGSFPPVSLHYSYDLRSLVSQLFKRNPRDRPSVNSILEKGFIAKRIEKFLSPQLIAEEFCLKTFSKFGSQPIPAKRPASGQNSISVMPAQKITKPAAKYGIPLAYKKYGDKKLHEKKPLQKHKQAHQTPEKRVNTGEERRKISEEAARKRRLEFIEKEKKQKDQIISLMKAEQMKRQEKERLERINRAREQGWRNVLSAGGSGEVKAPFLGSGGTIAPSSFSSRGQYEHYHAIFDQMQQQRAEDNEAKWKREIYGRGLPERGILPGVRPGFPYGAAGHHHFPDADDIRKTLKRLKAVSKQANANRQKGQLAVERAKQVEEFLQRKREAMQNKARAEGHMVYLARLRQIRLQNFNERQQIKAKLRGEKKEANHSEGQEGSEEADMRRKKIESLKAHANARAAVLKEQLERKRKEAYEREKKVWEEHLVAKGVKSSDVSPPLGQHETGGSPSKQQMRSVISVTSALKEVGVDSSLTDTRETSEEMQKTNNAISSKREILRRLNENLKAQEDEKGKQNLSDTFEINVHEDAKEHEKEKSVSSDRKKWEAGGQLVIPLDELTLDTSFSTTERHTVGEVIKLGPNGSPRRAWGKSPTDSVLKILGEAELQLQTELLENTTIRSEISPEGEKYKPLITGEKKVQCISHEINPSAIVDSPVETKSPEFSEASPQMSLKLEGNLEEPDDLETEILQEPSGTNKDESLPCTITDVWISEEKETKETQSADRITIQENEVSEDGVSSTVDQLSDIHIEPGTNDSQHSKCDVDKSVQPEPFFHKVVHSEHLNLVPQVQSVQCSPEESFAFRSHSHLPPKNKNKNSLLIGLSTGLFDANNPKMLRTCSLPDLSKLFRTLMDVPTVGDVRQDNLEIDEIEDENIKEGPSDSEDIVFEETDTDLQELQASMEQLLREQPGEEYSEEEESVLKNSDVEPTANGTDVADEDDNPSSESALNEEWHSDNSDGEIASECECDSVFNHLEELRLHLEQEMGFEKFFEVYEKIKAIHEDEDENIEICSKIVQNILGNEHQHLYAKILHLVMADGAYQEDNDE
Conditions: at 0.1 µM.

Assay [3] addresses T2, Serine/threonine-protein kinase Nek1 (Homo sapiens). Conditions: at 1 µM.
Assay [4] addresses T3, Serine/threonine-protein kinase Nek2 (Homo sapiens) (UniProt P51955).
T3 sequence (whole entry): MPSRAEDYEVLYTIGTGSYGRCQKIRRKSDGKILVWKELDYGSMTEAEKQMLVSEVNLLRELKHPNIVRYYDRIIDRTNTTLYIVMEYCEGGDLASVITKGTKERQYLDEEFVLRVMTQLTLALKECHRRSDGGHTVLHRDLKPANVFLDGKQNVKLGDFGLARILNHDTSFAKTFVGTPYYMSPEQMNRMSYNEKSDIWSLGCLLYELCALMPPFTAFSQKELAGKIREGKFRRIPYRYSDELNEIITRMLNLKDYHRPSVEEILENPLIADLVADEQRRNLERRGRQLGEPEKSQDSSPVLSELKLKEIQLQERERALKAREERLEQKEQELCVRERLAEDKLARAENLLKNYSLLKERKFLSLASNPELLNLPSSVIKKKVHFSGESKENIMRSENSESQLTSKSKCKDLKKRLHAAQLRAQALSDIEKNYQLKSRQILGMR
Conditions: at 0.1 µM.

Assay [5] concerns the target T3, Serine/threonine-protein kinase Nek2 (Homo sapiens). Particulars: at 1 µM.
For assay [6], the target named is Serine/threonine-protein kinase Nek6 (Homo sapiens) (UniProt Q9HC98). Conditions: at 0.1 µM.
Assay [7] has the same target. Conditions: at 1 µM.
Assay [8] concerns the target Serine/threonine-protein kinase Nek7 (Homo sapiens) (UniProt Q8TDX7). Particulars: at 0.1 µM.
For assay [9] the target is unchanged. Particulars: at 1 µM.
The target of assay [10] is T4, Serine/threonine-protein kinase Nek9 (Homo sapiens) (UniProt Q8TD19).
T4 sequence (whole entry): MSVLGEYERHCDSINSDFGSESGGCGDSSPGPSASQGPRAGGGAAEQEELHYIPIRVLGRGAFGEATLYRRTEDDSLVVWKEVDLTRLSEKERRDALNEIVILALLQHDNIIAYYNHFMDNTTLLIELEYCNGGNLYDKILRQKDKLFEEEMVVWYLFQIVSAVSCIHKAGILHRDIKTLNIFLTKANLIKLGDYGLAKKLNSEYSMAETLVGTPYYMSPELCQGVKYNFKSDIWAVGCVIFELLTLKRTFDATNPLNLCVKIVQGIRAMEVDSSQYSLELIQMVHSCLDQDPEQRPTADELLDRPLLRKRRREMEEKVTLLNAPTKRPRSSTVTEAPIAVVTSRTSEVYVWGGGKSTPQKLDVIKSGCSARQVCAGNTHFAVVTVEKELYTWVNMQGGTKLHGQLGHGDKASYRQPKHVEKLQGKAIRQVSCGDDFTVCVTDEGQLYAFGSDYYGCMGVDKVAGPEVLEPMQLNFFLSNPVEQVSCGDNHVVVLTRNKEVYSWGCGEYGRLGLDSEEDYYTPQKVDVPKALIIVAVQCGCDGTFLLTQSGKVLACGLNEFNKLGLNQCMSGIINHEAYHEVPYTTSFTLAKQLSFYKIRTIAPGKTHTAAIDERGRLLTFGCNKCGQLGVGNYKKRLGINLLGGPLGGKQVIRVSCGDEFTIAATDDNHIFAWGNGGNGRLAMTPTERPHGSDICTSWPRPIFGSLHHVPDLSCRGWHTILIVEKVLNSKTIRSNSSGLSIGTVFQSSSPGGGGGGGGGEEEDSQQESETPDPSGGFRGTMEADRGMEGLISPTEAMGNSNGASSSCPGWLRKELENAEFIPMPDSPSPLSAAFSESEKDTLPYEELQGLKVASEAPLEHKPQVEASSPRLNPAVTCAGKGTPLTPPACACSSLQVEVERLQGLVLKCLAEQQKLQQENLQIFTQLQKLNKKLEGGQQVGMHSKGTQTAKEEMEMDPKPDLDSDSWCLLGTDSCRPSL
Conditions: at 0.1 µM.

In assay [11] the target is T4, Serine/threonine-protein kinase Nek9 (Homo sapiens). Conditions: at 1 µM.
In assay [12] the target is Serine/threonine-protein kinase PLK1 (Homo sapiens) (UniProt P53350). Conditions: at 0.1 µM.
Assay [13] shares this target. Particulars: at 1 µM.
In assay [14] the target is T5, Dual specificity protein kinase TTK (Homo sapiens) (UniProt P33981).
T5 sequence (whole entry): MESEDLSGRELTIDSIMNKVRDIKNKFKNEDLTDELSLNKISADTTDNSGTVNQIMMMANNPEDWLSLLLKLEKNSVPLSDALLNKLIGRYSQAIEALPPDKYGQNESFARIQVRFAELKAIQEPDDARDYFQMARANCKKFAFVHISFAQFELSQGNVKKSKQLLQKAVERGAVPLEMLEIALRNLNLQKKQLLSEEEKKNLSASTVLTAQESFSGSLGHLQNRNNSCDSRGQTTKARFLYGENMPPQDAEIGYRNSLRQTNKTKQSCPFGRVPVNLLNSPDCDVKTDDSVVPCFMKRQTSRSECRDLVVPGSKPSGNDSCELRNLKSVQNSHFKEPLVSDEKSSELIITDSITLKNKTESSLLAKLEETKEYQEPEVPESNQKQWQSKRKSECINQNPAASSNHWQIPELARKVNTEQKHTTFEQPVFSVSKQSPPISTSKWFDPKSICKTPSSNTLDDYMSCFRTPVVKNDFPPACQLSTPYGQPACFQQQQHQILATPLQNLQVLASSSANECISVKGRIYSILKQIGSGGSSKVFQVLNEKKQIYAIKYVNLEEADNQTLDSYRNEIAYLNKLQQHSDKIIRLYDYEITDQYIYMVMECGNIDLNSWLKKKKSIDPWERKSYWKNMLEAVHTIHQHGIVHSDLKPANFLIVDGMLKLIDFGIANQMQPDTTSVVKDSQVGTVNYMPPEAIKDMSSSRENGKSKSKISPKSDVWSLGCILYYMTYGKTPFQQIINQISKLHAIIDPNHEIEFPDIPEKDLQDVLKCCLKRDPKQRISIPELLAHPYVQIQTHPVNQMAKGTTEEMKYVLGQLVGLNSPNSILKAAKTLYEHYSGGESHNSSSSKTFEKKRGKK
Particulars: at 0.1 µM.

The test system of assay [15] is T6, Receptor-type tyrosine-protein kinase FLT3 (Homo sapiens), P36888 [D835Y].
T6 sequence (whole entry): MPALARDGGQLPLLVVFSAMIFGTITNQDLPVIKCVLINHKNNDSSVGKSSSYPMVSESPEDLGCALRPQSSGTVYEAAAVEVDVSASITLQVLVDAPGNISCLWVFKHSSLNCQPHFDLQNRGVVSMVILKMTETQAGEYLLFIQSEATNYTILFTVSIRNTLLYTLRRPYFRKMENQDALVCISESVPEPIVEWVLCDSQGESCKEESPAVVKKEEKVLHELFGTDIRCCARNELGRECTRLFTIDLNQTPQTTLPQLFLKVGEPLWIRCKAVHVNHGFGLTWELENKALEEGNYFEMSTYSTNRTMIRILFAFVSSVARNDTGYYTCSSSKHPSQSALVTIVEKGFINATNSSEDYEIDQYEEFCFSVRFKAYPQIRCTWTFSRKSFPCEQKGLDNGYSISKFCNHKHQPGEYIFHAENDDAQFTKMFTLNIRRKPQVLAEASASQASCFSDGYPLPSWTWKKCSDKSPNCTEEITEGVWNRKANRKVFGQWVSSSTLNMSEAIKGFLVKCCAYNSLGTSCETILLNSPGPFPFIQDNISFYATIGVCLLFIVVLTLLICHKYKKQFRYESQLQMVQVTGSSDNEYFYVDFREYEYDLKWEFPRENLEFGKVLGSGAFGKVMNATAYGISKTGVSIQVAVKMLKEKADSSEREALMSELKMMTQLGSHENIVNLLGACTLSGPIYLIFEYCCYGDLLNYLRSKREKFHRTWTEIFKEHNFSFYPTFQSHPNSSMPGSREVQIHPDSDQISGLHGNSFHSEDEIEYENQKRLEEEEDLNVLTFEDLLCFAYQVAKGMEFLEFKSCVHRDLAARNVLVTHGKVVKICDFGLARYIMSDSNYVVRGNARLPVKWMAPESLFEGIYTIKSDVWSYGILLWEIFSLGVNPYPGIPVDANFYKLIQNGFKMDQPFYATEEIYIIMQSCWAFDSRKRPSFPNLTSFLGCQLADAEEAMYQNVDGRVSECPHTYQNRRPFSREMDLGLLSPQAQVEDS
Particulars: at 1 µM.

Assay [16] deals with Vascular endothelial growth factor receptor 3 (Homo sapiens) (UniProt P35916). Conditions: at 0.1 µM.
For assay [17] the target is unchanged. Particulars: at 1 µM.
Assay [18] addresses Macrophage colony-stimulating factor 1 receptor (Homo sapiens) (UniProt P07333). Conditions: at 0.1 µM.
Assay [19] has the same target. Conditions: at 1 µM.
The target in assay [20] is Tyrosine-protein kinase Fyn (Homo sapiens) (UniProt P06241). Particulars: at 0.1 µM.

We go through two compounds from ChEMBL document CHEMBL1961873, “Compounds: GSK PKIS; Assays: Nanosyn kinase panel” (2012).

SMILES strings stand for the structures.

Macrophage colony-stimulating factor 1 receptor (Homo sapiens), sequence (P07333 whole entry): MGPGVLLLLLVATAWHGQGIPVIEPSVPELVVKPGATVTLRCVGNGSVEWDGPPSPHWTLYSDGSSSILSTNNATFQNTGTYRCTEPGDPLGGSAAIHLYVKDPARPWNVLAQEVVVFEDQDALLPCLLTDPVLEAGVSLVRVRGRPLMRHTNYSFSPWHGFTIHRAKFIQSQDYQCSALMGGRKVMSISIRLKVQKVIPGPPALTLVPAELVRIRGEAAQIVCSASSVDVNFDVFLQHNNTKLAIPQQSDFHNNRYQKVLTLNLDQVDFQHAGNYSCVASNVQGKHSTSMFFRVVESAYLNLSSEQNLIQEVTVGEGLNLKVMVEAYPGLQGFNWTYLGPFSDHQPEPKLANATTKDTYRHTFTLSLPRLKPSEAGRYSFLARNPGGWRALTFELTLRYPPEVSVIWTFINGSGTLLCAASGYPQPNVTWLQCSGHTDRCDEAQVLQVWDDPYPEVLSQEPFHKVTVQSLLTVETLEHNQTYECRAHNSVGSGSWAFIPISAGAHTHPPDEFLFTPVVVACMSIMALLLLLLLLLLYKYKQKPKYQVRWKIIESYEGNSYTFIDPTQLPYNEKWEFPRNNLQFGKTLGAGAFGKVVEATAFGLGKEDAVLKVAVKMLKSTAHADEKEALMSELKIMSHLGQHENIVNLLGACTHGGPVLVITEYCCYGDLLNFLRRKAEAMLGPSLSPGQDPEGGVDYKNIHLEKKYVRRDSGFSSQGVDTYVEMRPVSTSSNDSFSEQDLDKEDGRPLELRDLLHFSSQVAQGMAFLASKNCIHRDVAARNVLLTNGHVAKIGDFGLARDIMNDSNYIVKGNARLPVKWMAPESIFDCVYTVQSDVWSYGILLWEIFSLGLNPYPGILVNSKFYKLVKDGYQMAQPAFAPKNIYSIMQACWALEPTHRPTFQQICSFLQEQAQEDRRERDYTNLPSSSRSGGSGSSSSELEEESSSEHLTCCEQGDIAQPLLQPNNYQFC
Serine/threonine-protein kinase Nek6 (Homo sapiens), sequence (Q9HC98 whole entry): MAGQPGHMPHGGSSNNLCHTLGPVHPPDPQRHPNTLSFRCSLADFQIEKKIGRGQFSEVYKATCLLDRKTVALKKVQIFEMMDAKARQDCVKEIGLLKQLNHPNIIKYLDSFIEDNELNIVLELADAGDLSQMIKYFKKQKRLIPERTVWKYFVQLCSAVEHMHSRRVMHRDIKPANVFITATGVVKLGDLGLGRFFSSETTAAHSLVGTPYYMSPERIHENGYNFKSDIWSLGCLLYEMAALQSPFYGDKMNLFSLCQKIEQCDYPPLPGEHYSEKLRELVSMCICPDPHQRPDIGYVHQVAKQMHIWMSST
Vascular endothelial growth factor receptor 3 (Homo sapiens), sequence (P35916 whole entry): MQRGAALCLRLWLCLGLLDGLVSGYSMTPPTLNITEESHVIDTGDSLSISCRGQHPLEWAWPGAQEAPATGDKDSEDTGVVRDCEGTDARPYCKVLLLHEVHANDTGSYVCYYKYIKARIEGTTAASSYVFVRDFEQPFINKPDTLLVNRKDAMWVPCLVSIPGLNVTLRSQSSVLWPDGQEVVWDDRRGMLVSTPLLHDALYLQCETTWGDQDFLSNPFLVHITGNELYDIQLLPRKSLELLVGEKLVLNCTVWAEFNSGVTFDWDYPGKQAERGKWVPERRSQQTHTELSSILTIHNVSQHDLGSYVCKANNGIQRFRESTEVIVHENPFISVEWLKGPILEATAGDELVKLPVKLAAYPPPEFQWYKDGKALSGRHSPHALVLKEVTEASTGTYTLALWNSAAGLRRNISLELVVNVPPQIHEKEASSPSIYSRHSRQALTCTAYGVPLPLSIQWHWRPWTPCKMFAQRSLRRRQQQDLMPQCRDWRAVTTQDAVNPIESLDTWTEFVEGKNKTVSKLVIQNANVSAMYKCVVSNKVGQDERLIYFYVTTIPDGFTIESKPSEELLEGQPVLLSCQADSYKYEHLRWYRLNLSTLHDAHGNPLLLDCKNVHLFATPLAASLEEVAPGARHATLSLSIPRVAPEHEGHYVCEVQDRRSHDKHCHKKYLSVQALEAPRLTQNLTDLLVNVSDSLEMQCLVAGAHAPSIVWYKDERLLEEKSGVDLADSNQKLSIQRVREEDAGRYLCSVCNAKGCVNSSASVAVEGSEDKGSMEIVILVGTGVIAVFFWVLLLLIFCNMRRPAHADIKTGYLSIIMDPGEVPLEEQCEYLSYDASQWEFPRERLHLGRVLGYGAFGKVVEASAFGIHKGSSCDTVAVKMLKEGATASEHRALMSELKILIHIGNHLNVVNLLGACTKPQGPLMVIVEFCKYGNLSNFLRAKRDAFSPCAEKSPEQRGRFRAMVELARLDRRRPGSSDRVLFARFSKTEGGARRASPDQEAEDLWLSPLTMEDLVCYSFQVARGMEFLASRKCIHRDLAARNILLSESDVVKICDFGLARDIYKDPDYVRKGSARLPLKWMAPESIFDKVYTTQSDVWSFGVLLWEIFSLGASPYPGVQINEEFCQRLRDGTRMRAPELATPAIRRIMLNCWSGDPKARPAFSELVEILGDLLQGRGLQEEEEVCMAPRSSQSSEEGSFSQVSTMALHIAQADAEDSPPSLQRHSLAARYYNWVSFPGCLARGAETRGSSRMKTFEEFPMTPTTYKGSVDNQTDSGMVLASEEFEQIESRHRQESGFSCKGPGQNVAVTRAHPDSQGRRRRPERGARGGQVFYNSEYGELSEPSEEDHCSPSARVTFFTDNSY
Serine/threonine-protein kinase PLK1 (Homo sapiens), sequence (P53350 whole entry): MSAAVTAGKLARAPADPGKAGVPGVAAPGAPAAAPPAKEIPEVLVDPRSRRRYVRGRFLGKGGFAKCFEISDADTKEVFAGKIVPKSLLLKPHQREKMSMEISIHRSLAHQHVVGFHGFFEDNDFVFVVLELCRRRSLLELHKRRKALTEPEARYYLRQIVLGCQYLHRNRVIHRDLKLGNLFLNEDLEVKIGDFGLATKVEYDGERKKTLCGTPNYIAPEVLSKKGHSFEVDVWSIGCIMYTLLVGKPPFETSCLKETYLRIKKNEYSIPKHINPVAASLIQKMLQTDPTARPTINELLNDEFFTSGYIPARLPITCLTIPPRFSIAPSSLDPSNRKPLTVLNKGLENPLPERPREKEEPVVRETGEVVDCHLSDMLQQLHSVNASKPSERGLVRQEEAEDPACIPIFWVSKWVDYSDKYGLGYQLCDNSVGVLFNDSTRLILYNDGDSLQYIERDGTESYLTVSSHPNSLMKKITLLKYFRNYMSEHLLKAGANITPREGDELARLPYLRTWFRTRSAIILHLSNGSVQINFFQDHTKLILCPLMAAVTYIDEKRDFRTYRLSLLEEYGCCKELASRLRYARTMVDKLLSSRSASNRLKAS
Serine/threonine-protein kinase Nek7 (Homo sapiens), sequence (Q8TDX7 whole entry, looked up): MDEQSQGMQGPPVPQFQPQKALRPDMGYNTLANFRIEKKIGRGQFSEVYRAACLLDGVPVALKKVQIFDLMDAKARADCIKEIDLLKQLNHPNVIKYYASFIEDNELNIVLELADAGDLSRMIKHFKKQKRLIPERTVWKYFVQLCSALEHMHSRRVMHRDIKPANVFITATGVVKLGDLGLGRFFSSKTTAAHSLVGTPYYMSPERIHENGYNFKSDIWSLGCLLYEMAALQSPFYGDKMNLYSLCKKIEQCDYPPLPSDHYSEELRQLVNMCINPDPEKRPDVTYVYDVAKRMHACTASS
Tyrosine-protein kinase Fyn (Homo sapiens), sequence (P06241 2-537 limits assumed): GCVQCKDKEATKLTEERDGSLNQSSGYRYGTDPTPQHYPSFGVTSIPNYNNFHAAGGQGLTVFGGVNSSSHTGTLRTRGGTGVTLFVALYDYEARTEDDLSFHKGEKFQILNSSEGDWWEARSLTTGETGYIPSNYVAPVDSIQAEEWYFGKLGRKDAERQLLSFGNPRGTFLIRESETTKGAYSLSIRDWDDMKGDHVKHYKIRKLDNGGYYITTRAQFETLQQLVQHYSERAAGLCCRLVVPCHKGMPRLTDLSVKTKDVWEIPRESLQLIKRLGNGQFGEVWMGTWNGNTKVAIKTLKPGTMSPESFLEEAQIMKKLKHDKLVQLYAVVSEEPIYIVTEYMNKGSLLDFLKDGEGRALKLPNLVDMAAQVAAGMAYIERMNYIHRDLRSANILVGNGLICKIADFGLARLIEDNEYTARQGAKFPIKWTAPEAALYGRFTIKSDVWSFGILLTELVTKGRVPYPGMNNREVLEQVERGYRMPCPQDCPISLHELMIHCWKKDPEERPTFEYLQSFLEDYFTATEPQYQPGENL

`CCn1c(-c2nonc2N)nc2c(C#CC(C)(C)O)nc(OCCNC)cc21`: the inhibition was determined as 46.6% in [1]; 1.96% in [2]; 2.74% in assay [3]; 5.33% in [4]; 2.6% in assay [5]; 2.62% in assay [6]. Also, the inhibition in assay [7] came to 1.71%; in [8], 4.06%; in [9], 9.15%; in assay [10], 7.21%; in assay [11], 7.49%; in assay [12], 6.83%. Further, the inhibition in assay [13] is 8.02%; in assay [14], 7.19%; in assay [15], -0.49%; in assay [16] it was 1.76%; in [17] it was 11.6%; in assay [18], -0.38%. Further, the values for the inhibition in [19] and in assay [20] were 3.67% and 1.14%, respectively.

With `NS(=O)(=O)c1ccc(NC=C2C(=O)Nc3ccc4ncsc4c32)cc1`, the inhibition in assay [1] stood at 65.4%; in [2], 3.02%; in [3] it was 6.96%; in assay [4], 5.94%; in assay [5], 8.12%; in assay [6], 1.57%. Moreover, the inhibition in assay [7] was 7.78%; in assay [8] it was 7.6%; in assay [9] it was 13.9%; in assay [10], 9.07%; in [11], 32%; in assay [12] it was 4.42%. The inhibition in assay [13] came out at 6.99%; in [14] it was 52.1%; in assay [15], 87.5%; in [16], 63.9%; in [17], 102%; in [18], 47.5%. Also, the inhibition in assay [19] came to 85.5%; in assay [20], 5.49%.
